Experimental data from ChEMBL document CHEMBL1157539, “Thousands of chemical starting points for antimalarial lead identification” (Nature, 2010).

Experiments:
Format in all cases: functional
Plasmodium falciparum [1] = assay: GSK_TCMDC: Inhibition of Plasmodium falciparum 3D7 in whole red blood cells, using parasite LDH activity as an index of growth. Test compounds present at 2uM
Plasmodium falciparum [2] = assay: GSK_TCMDC: Inhibition of Plasmodium falciparum Dd2 in whole red blood cells, using parasite LDH activity as an index of growth. Test compounds present at 2uM
HepG2 = assay: GSK_TCMDC: Percent inhibition of human HepG2 cell line. Test compounds present at 10uM.

SMILES | Inhibition (Plasmodium falciparum [1]) | Inhibition (Plasmodium falciparum [2]) | Inhibition (HepG2)
Cc1nn(C2CCS(=O)(=O)C2)c(C)c1C1Nc2ccccc2C(=O)N1Cc1ccc2c(c1)OCO2 (stereo not given) | 98% | 93% | 7%
FC(F)(F)Oc1ccc(-c2cnc3ccc(NCc4ccncc4)nn23)cc1 | 97% | 54% | 19%
CC(C)C[C@H](NC(=O)c1ccc(OCCN2CCOCC2)cc1)C(=O)N[C@H](/C=N/N1CC(=O)NC1=O)CCc1ccccc1 | 88% | 67% | 10%
Br.Cc1ccccc1OCCCON1C(=N)N=C(N)NC1(C)C | 95% | 97% | 66%
COc1ccc2[nH]c(/C=C/c3cccc4ccc(C)nc34)nc2c1 | 98% | 77% | 25%
COc1ccc2nccc([C@@H](O)CN3CCC(NC(=O)c4ccc(Cl)c(OC)c4)CC3)c2c1 | 87% | 28% | 26%
Cc1cc(Nc2ccc(C)c(Cl)c2)n2nc(C(F)(F)F)nc2n1 | 98% | 97% | 2%
CCN(CC)CCn1c2ccccc2c2ccc(C(=O)Nc3ccc4sc(C)nc4c3)cc21.Cl | 84% | 26% | 97%
CN(C)Cc1ccc(-c2ccc3ccnc(N)c3c2)cc1 | 100% | 100% | 20%
CN(c1ccc(F)cc1)S(=O)(=O)c1ccc(Cl)c(C(=O)Nc2cccc(C#N)c2)c1 | 95% | 58% | 5%
CCc1cc(NC(=O)Nc2ccnc3ccccc23)ccc1OC.Cl | 85% | 24% | 0%
CN1CCN(c2ccnc3ccc(NC(=O)Cc4ccc(OCc5ccccc5)cc4)cc23)CC1 | 100% | 89% | 6%
O=C(/C=C/c1ccc(Cl)c(Cl)c1)NCCCCCCN1CCN(C(=O)Nc2ccc(OC(F)F)cc2)CC1 | 91% | 15% | 44%
Cc1csc(-c2nc(NCc3cccnc3)ncc2-c2ccsc2)n1 | 87% | 74% | 0%
COc1ccc(-n2ccnc2)cc1CNC1CCN(CC2Cn3c(=O)ccc4ccc(F)c2c43)CC1.O=C(O)C(F)(F)F (stereo not given) | 99% | 18% | 25%
Br.CC1(C)NC(N)=NC(=N)N1OCCNCc1ccc(Cl)cc1 | 95% | 0% | 5%
CC(=O)Nc1nc(C(=O)Nc2cccc(-c3ccc(-c4nc5cccc(C)c5[nH]4)s3)c2)cs1 | 100% | 67% | 14%
CN(C)c1cc(NC(=O)Nc2ccc(SC(F)(F)F)cc2)c2ccccc2n1 | 100% | 100% | 22%
CC(C)(C)OC(=O)N[C@@H](Cc1ccccc1)C(=O)Nc1cccc(-c2cccc(NC(=O)[C@H](Cc3ccccc3)NC(=O)OC(C)(C)C)c2)c1 | 100% | 97% | 10%
CCN(CCS(C)(=O)=O)Cc1ccc(-c2ccc3ncnc(Nc4ccc(OCc5cccc(F)c5)c(Cl)c4)c3c2)o1.Cc1ccc(S(=O)(=O)O)cc1 | 100% | 63% | 5%

SMILES | Inhibition (Plasmodium falciparum [1]) | Inhibition (Plasmodium falciparum [2]) | Inhibition (HepG2)
CNCCNCc1ccc(-c2cccc(-c3nc4cc(F)ccc4[nH]3)c2)cc1.O=C(O)C(F)(F)F | 93% | 1% | 10%
Cc1nc(N)nc(N)c1-c1ccc(Cl)cc1 | 96% | 0% | 15%
CCCc1cc(C)ccc1OCCCON1C(NC(=O)OCC)=NC(NC(=O)OCC)=NC1(C)C | 95% | 97% | 62%
O=C(Nc1ccc2c(c1)CCN2C1CCN(Cc2ccc(O)cc2)C1)c1ccco1 (stereo not given) | 97% | 63% | 0%
Br.CN1C(=O)C(=O)N(CCCCCONC(=N)N)C1=S | 100% | 1% | 21%
COC(=O)c1cc(OC)c(OC)cc1NC(=O)NC12CC3CC(CC(C3)C1)C2 | 94% | 3% | 6%
O=C(Nc1cc(Cl)cc(Cl)c1)N[C@H]1CCN(CCCCCNC(=O)C2CC2c2ccc(Cl)c(Cl)c2)C1 (stereo not given in full) | 99% | 0% | 49%
COC(=O)c1ccc(CCC(C)NCC(O)c2cccc(C(F)(F)F)c2)cc1.Cl (stereo not given) | 99% | 99% | 16%
CN(C)Cc1c(O)ccc2[nH]c(-c3ccc(OC(F)(F)F)cc3)nc12 | 100% | 97% | 24%
COc1cc(F)c2nccc([C@@H](O)CN3CCC(NCc4ccc5c(n4)NC(=O)CS5)C(F)C3)c2c1.Cl (stereo not given in full) | 87% | 80% | 32%
N#Cc1ccc2[nH]cc(CN3CCC4(CC3)CN(CCNCc3ccccc3)C(=O)O4)c2c1.O=C(O)C(F)(F)F | 100% | 0% | 0%
CCCCN1CCCN(Cc2cccc(NC(=O)c3ccc(-c4ccccc4)cc3)c2)CC1.O=C(O)C(F)(F)F | 92% | 8% | 19%
COc1ccc(CNCc2ccc(F)cc2)cc1-c1ccc(S(=O)(=O)NCCN2CCCC2)cc1.O=C(O)C(F)(F)F | 91% | 25% | 38%
CCN(CCCN1CCCCC1)c1cc(C)nc(Nc2cccc(C(F)(F)F)c2C)n1.O=C(O)C(F)(F)F | 99% | 37% | 57%
Oc1ccc(Nc2nc(NCc3ccco3)c3ccccc3n2)cc1 | 100% | 78% | 7%
O=C(NC1CCC(N2CCC(c3ccccc3C(F)(F)F)CC2)CC1)c1cc2ccccc2[nH]1 (stereo not given) | 100% | 98% | 80%
CS(=O)(=O)c1ccc(CCNCc2ccc(-c3ccc(CN(C(=O)C4CCCC4)C4CCN(Cc5ccccc5)CC4)cc3)nc2)cc1.O=C(O)C(F)(F)F | 91% | 20% | 24%
COc1cc(Nc2nccc(N3CCC(NC(=O)c4cccc(NC(C)=O)c4)C3)n2)cc(OC)c1OC (stereo not given) | 98% | 68% | 9%
CC1(CCc2ccccc2)N=C(Nc2ccc(Cl)cc2)N=C(N)C1c1ccc(Cl)c(Cl)c1 (stereo not given) | 100% | 98% | 81%
CC(C)C[C@H](NC(=O)c1cc2ccccc2s1)C(=O)N[C@H]1CCN(Cc2ccc(OC[C@@H]3CCCN3C)c(Cl)c2)C1.O=C(O)C(F)(F)F | 100% | 81% | 83%

SMILES | Inhibition (Plasmodium falciparum [1]) | Inhibition (Plasmodium falciparum [2]) | Inhibition (HepG2)
O=C(O)C(F)(F)F.Oc1ccc(CCNc2nc(NCCCOc3cc(CN4CCCCC4)ccc3F)nc(N3CCNCC3)n2)cc1 | 100% | 0% | 30%
COc1cccc(-c2cnc(N)c(-c3nc4ccc(C(F)(F)F)cc4[nH]3)c2)c1.Cl | 99% | 30% | 5%
CCCN(c1ccc(C(F)(F)F)cc1[N+](=O)[O-])S(=O)(=O)C(c1ccccc1)c1ccc(C(F)(F)F)cc1[N+](=O)[O-] (stereo not given) | 94% | 49% | 0%
Cc1ccc(-c2ccc3c(c2)C=C(C(=O)NCC2CCN(CC4CCN(C(=O)/C=C/c5ccc(Cl)c(Cl)c5)CC4)CC2)CCC3)cc1 | 99% | 70% | 96%
COc1ccccc1NC(=O)Nc1cccc(-c2cccc(-c3nc4cccc(C)c4[nH]3)c2)c1 | 100% | 90% | 11%
CCCc1cc(=O)oc2cc(OC)c(C(=O)CC(C)C)c(OC)c12 | 81% | 67% | 3%
COc1ccc(CNCc2ccc(-c3ccc(-c4nc5cc(F)ccc5[nH]4)cc3)cc2)cc1.O=C(O)C(F)(F)F | 99% | 83% | 70%
CC[C@H](C)CNCc1ccc(OCc2cccc(COc3ccc(CNC[C@@H](C)CC)cc3I)c2)c(I)c1.Cl | 99% | 60% | 99%
O=C(O)C(F)(F)F.Oc1ccc(CCCNc2nc(NCc3cccc4ccccc34)nc(N3CCNCC3)n2)cc1 | 100% | 4% | 9%
COc1ccc(C=NNc2cc(C)nc3ccc(OC)cc23)c(OC)c1 | 100% | 95% | 23%
COc1ccc(N2CCN(CCCCNC(=O)c3ccc(NC(=O)c4ccc(C(F)(F)F)cc4)cc3)CC2)c(OC)c1 | 100% | 8% | 4%
O=C(Nc1ccc(Cl)c(Cl)c1)C1CCC(=O)N1[C@@H](Cc1ccccc1)C(=O)NCCc1ccc(Cl)cc1 (stereo not given in full) | 95% | 0% | 3%
CCCCN(CCCC)CCNC(=O)c1cccc(NC(=O)N2CCc3cc(SC)c(C(F)(F)F)cc32)c1 | 96% | 32% | 15%
COc1ccc(-c2cccc(NC(=O)c3cccc(Cl)c3)c2)cc1CN1CCNCC1.O=C(O)C(F)(F)F | 100% | 52% | 29%
CC(C)CC(NC(=O)c1cc2ccccc2s1)C(=O)N1CCCCCC1c1ccc(C(C)(C)C)cc1 (stereo not given) | 91% | 39% | 23%
O=C(Nc1ccc(-c2nc3ccccc3[nH]2)cc1)c1ccc(Cl)c([N+](=O)[O-])c1 | 99% | 4% | 6%
CCCCc1ccc(-c2c(N)nc(N)nc2CC)cc1 | 95% | 0% | 63%
CCC(C)c1ccc(NC(=O)C(C)c2ccc([N+](=O)[O-])cc2)cc1 (stereo not given) | 100% | 100% | 14%
Fc1cccc(COc2ccc(Nc3ncnc4sc(C#C[C@H]5CC[C@H](CN6CCOCC6)N5)cc34)cc2Cl)c1 | 92% | 23% | 16%
Cc1[nH]c(C)c(-c2ccc(-c3ccc(OC(F)(F)F)cc3)cc2)c(=O)c1Br | 96% | 97% | 33%
